Results: PubChem BioAssay AID489018 (Southern Research Specialized Biocontainment Screening …, 2010)
Out of some 2,300 compounds screened, about 350 (15%) were called active. Only a sample is shown. Results with a measured potency or affinity are listed apart. Unmarked numbers belong to inactive results. No rule for the calls is given here.

assay: HepG2 cell cytotoxicity, dose response, cytotoxicity control for non-replicating M. tuberculosis project (AID 489018); conditions: series mostly up to 20 µM; viability: at the top concentration;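 also: HepG2 human liver cells; 100% = vehicle-treated cells and 0% = background signal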

| SMILES | viability |
| --- | --- |
| Cc1n[nH]c(C)c1CCOc1ccc(C(C)C)cc1 | 77.2% |
| CC(C)c1ccc(OCC(=O)NNC(=O)c2cnccn2)cc1 | 97.1% |
| O=C(COC(=O)c1ccc(O)cc1O)c1ccc2c(c1)OCO2 | 104% [at 5 µM] |
| O=C1Nc2ccccc2/C1=C/C(=O)c1cccs1 | 103% |
| O=C(NN=C(Cc1ccccc1)Cc1ccccc1)c1ccncc1 | 98.5% |
| CCCCCn1c(=O)c2ccccc2n2c(CCl)nnc12 | 89.4% [at 5 µM] |
| CC(C)(C)Nc1nc(NC(C)(C)C)nc(-n2ccnc2)n1 | 108% [at 5 µM] |
| CN1/C(=C\C(=O)COC(=O)C2COc3ccccc3O2)C(C)(C)c2ccccc21 (stereo unspecified) | 105% [at 5 µM] |
| Cc1cccc(-c2nnc3sc(-c4ccccc4C)nn23)c1 | 88.6% |
| Cc1cc(C)cc(OC(=O)CCN2C(=O)c3ccccc3C2=O)c1 | 104% |
| COc1ccc(/C=N/Nc2cc(C)nc(-n3nc(C)cc3C)n2)c(OC)c1 | 98.1% [at 5 µM] |
| Cc1cc(N2CCC(C)CC2)nc(-n2nc(C)cc2C)n1 | 96.4% [at 5 µM] |
| CCOc1ccc(Nc2cc(C)nc(-n3nc(C)cc3C)n2)cc1 | 79.6% |
| Cc1cc(N2CCN(c3ccccc3)CC2)nc(-n2nc(C)cc2C)n1 | 92.3% [at 5 µM] |
| Cc1ccc(NC(=O)ON=C2CCCC2)cc1 | 75.1% |
| Cc1cc(NC(=O)C2CCCCC2)n(-c2nc3ccccc3[nH]2)n1 | 117% [at 5 µM] |
| O=C(OCn1nnc2ccccc2c1=O)c1cccs1 | 111% [at 5 µM] |
| COc1cc(/C=N/NC(=O)c2ccncc2)ccc1OC(=O)c1cccc(F)c1 | 105% [at 5 µM] |
| O=C(NCCCN1CCOCC1)c1c(O)c2cc(Br)cc(Br)c2[nH]c1=O | 75.9% |
| CC(C)Cc1nnc(NC(=O)CCS(=O)(=O)c2ccc(Cl)cc2)s1 | 99.2% |
| C=CCNc1nnc(Sc2ncccc2[N+](=O)[O-])s1 | 108% |
| Cc1cccc(OC(=O)c2sc3ncn(C)c(=O)c3c2C)c1 | 97.7% |
| COc1cccc(N2C(=O)NC(=O)/C(=C/c3ccc([N+](=O)[O-])s3)C2=O)c1 | 87.9% |
| CCCc1nnc(NC(=O)c2cc3ccccc3oc2=O)s1 | 97.8% |

| SMILES | viability |
| --- | --- |
| CCc1ccc(OCC(=O)Nc2ccncc2)c(Br)c1 | 93.6% [at 5 µM] |
| Cc1ccccc1C(=O)Nc1nnc(-c2ccco2)o1 | 94.8% |
| CCOc1ccc(C(=O)Nc2nnc(C3=COCCO3)o2)cc1 | 85.8% |
| O=C(CCS(=O)(=O)c1ccccc1)Nc1nnc(-c2ccco2)o1 | 90.4% |
| CC(C)(C)c1ccc(C(=O)Nc2nnc(C3=COCCO3)o2)cc1 | 93.6% [at 5 µM] |
| O=C(Nc1nnc(C2=COCCO2)o1)c1ccc(Cc2ccccc2)cc1 | 99.9% |
| Cc1ccsc1C(=O)OCC(=O)Nc1nnc(-c2ccccc2)o1 | 102% |
| Cc1cc(C(=O)COc2cccc3cccnc23)c(C)n1C | 94.5% |
| CN(O)/C=c1/ccc2c(n1)C(=O)C=CC=2 | 85.6% |
| Cc1ccc(-c2cc(C(F)F)nc(S(C)(=O)=O)n2)cc1 | 106% |
| CN1C(=O)NC(=O)/C(=C/c2ccc([N+](=O)[O-])s2)C1=O | 87.8% |
| CC1Cc2cc(/C=C3/SC(=S)NC3=O)ccc2O1 (stereo unspecified) | 88% |
| COc1ccc(S(=O)(=O)N(C(C)=O)c2ccc(OC(C)=O)c3ccccc23)cc1[N+](=O)[O-] | 96.7% |
| Cc1ccccc1Nc1c(-c2ccccn2)nc2ccccn12 | 99.6% [at 5 µM] |
| O=C(CCN1CCOCC1)c1ccc(Br)cc1 | 85.7% |
| O=c1[nH]c(O)c(/C=C2/C=CC(c3cc(Cl)ccc3Cl)=N2)c(=O)[nH]1 | 106% |
| CCOC(=O)Cc1cc(=O)n2[nH]cc(-c3ccc(Cl)cc3)c2n1 | 85.6% |
| CCOC(=O)C1(O)CC(C)=NN1C(=O)c1cccc(Br)c1 (stereo unspecified) | 90.3% |
| CN(C)CCOc1nc(-c2ccccc2)nc2c1oc1ccccc12 | 107% [at 5 µM] |
| COc1ccc(CN2C(=O)/C(=C/c3ccncc3)SC2=S)cc1 | 89.6% |
| Cc1ccccc1OCC(=O)OCC(=O)c1ccc[nH]1 | 105% |
| Cc1cc(CC(C)C)n(-c2nc3ccccc3c(=O)n2OCC(N)=O)n1 | 85% |
| O=C1/C(=C/c2ccccn2)COc2ccccc21 | 96.3% |
| Cc1ccc(OCC(=O)OCc2c(C)noc2C)cc1C | 107% |

| SMILES | viability |
| --- | --- |
| COc1cc(N=c2ssnc2Cl)cc(OC)c1 | 101% |
| COc1cc(OC)nc(-n2ncc(Br)c(Br)c2=O)n1 | 88.1% [at 5 µM] |
| Cc1ccc(OCC(=O)Nc2ccc([N+](=O)[O-])cc2)cc1 | 96.2% |
| Cc1ccc(NC(=O)COCC(=O)Nc2ccc(C)cc2)cc1 | 98.9% |
| CC(=O)OCCN(C)c1cc(SC(C)C)c2nonc2c1[N+](=O)[O-] | 97.2% |
| CC(=O)OCCNc1cc(SCc2ccco2)c2nonc2c1[N+](=O)[O-] | 95.5% |
| Cc1cccc(Cc2cnc(NC(=O)C3=NCCN3)s2)c1 | 107% [at 5 µM] |
| S=C1SCN(Cc2cccnc2)CN1Cc1ccccc1 | 97.6% |
| O=C1N(c2ccc3c(c2)OCCO3)C(c2ccccc2)C1(F)F (stereo unspecified) | 98.1% |
| COc1ccc(CNC(=O)c2cc3cccc(O)c3oc2=N)cc1 | 104% |
| Clc1ccc(CN2C3=NCCCN3c3ccccc32)cc1 | 92.4% |
| COc1ccccc1NC(=O)C(=O)/C=C(\O)c1ccccc1 | 96% |
| COc1ccc(NC(=O)c2ccc(-c3ccc([N+](=O)[O-])cc3)o2)cc1OC | 88.5% |
| O=C(Nc1nnc(C2=COCCO2)o1)c1ccc(F)cc1 | 110% [at 5 µM] |
| Cc1nnc(NC(=O)c2ccc3ccccc3c2)o1 | 112% |
| CCCCCCOC(=O)C(C#N)c1nc2ccccc2nc1N1CCN(CC)CC1 (stereo unspecified) | 98.2% [at 5 µM] |
| CCCNC(=O)NC(=O)COc1ccc(-c2ccc(C#N)cc2)cc1 | 102% |
| Cc1cccc(OC(=O)c2ccc3nccnc3c2)c1 | 107% |
| O=C1CC(=O)CC(c2ccccc2)C1 | 110% |
| CCOC(=O)CN1NC2(CCCC(C)C2)NC1=S (stereo unspecified) | 99.3% |
| CCOC(=O)COc1ccc2c(=O)c(-c3ccccc3)coc2c1 | 95.6% |
| O=C(N/N=C/c1ccc(OC(=O)c2cccs2)cc1)c1ccccn1 | 100% [at 5 µM] |
| O=c1oc(-c2ccccc2[N+](=O)[O-])nc2ccccc12 | 112% |
| CN(/N=C/c1ccc([N+](=O)[O-])o1)c1ccccc1 | 103% |

| SMILES | viability |
| --- | --- |
| Nc1nc2ccccc2n1CCOc1ccc(Br)cc1 | 99.2% [at 5 µM] |
| Cc1c(C(=O)NNC(=O)c2csc(N3CCOCC3)n2)oc2ccccc12 | 85.8% |
| O=C(N/N=C/C=C/c1cccc([N+](=O)[O-])c1)c1ccncc1 | 102% |
| O=C(Nc1nccs1)c1cc2cc(Cl)ccc2oc1=O | 73.2% |
| CCCCCn1nnc2c(=O)oc3ccccc3c21 | 105% |
| Cc1cc(=O)[nH]c(-n2nc(C)cc2C)n1 | 102% [at 5 µM] |
| O=C(Nc1ccc(-c2nc3ccccc3c(=O)o2)cc1)c1ccco1 | 102% [at 5 µM] |
| COc1ccc(C(O)CNc2ccc(C)cc2)cc1 (stereo unspecified) | 78.7% |
| CC(C)Oc1ccc(CNC(=O)Oc2ccccc2)cc1 | 102% |
| COc1ccc(C(C)NC(=O)CCc2ccccc2)cc1 (stereo unspecified) | 93.5% |
| Cc1cc(OCCOCCNCc2ccccc2)ccc1C(C)C | 92.4% [at 5 µM] |
| Cn1c(CNc2ccccc2O)nc2ccccc21 | 93.3% |
| CCCCN1CCC(O)(c2ccccc2)C(C(=O)c2ccccc2)C1 (stereo unspecified) | 98.1% [at 5 µM] |
| O=C(Nc1ccccc1F)c1ccc([N+](=O)[O-])s1 | 110% [at 5 µM] |
| CCOc1ccc(OCc2ccc(C(=O)OCc3ccccn3)o2)cc1 | 101% |
| Cc1ccc(-c2nc3ccccn3c2Nc2ccccc2)o1 | 85.7% |
| CCc1ccc(NC(=O)C(=O)NNC(=O)c2cccc(OC)c2)cc1 | 96% |
| Cc1ccc(NCCC(=O)c2cccs2)cc1 | 101% [at 5 µM] |
| CC1(C(=O)OCC(=O)Nc2nnc(-c3ccccc3)o2)CC1(Cl)Cl (stereo unspecified) | 99% |
| O=C(COc1ccc(Cl)cc1)Nc1ccc(Cl)cn1 | 96.5% |
| Cn1c(=O)c(Oc2ccc(Cl)cc2)c(O)c2ccccc21 | 115% |
| CC1CCCN(CCCOc2ccc([N+](=O)[O-])cc2)C1 (stereo unspecified) | 92.2% |
| Cc1ccccc1OCCNc1cc(N2CC(C)NC(C)C2)ccc1[N+](=O)[O-] (stereo unspecified) | 77% |
| CCOc1ccc(-c2cc(CCCC(=O)NCCC(C)C)no2)cc1 | 96.5% [at 5 µM] |

| SMILES | viability |
| --- | --- |
| O=C1OC(/C=C/c2ccccc2)=NC/1=C\c1cccnc1 | 93.5% |
| Cc1ccc(C2=N/C(=C\c3cccnc3)C(=O)O2)cc1 | 101% |
| COc1ccc(-c2cc(=O)oc(-c3cccc(C)c3)n2)cc1 | 89.9% |
| O=C(CCC1CCCC1)Nc1ccc(Br)cn1 | 110% |
| Cc1cc(C)n(-c2nc(NCCCO)c3c4c(sc3n2)CCCC4)n1 | 85.3% |
| CCOC(=O)c1sc2nc(CSc3ccccc3)nc(NCCN(C)C)c2c1C | 97.6% |
| CC1=C/C(=N\OS(=O)(=O)c2ccccc2)C(C)=CC1=O | 86.8% |
| O=C1CSC(=S)N1Cc1cccnc1 | 77.9% |
| COc1cccc(C(=O)OCn2nnc3ccccc3c2=O)c1OC | 108% |
| O=C(OCn1nnc2ccccc2c1=O)c1ccc(Br)o1 | 101% |
| O=[N+]([O-])c1ccc(-c2nc3ccc([N+](=O)[O-])cc3[nH]2)cc1 | 74.4% |
| c1ccc(-c2nc3c(ccc4ccccc43)[nH]2)nc1 | 83.3% |
| CCOC(=O)CNCCC(=O)c1ccc(Br)cc1 | 105% |
| COc1cc(OC)c2c(OC)cccc2n1 | 96.1% |
| CCN1CCN(c2ccc(S(=O)(=O)N3CCCCC3)cc2NC(=O)c2ccc([N+](=O)[O-])s2)CC1 | 102% [at 5 µM] |
| C/C(=N/NC(=O)c1cc2ccccc2cc1O)C1C(=O)c2ccccc2C1=O | 98.7% |
| CCN(CC)c1ccc2cc(C(=O)NCc3ccc(F)cc3)c(=N)oc2c1 | 82.6% |
| COCCSc1nnc(NC(=O)CCS(=O)(=O)Cc2ccccc2)s1 | 108% |
| CCC(C)n1nnc2c(=O)oc3ccccc3c21 (stereo unspecified) | 107% |
| O=C(Nc1ncc([N+](=O)[O-])s1)c1cccs1 | 72.9% |
